# This is one part of a sample in which hits are shown more often than they occur.
# Mac1 fbg enh: enhancers of CD11b/CD18 adhesion to fibrinogen, primary screen, K562 cells, luminescence; 93,000 compounds, 0.07% hits; activation, % at 10 µM; Integrin beta-2 (Homo sapiens) + Integrin alpha-M (Homo sapiens), P05107+P11215; AID 1499, 2009; ATPlite luminescence;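 active = 10 µM primary screen giving 50% or more activity, confirmed by 40% or more on retest at that dose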
# Cav3 T inh: Cav3.2 calcium influx blockers – cell-based, Fluo-4 calcium fluorescence, FDSS, MLSMR library, primary screen; Cav3.2-expressing cells; stronger effect = lower value; Voltage-dependent T-type calcium channel subunit alpha-1H (Homo sapiens), O95180; 100,000 compounds, 4% hits; B-score at 10 µM; AID 449739, 2010;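 active = single-dose well whose peak fluorescence ratio is a statistical outlier from its plate by either plate-standardised score or position-corrected B-score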
# CD11b adhes inh: inhibitors of CD11b/CD18 adhesion to fibrinogen, primary screen, K562 cells, luminescence. Integrin beta-2 (Homo sapiens) + Integrin alpha-M (Homo sapiens), P05107+P11215. ATPlite luminescence; Mn2+ added to activate the integrin. inhibition, % at 10 µM. 93,000 compounds, 0.54% hits. AID 1497, 2009;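 active = primary inhibition of 50% or more at 10 µM, then 40% or more on retest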
# E coli WT exp: growth inhibitors of wild-type E. coli, primary screen, strain BW25113, expanded library, OD600 | OD600 absorbance | growth inhibition, % at 100 µM | 98,000 compounds, 0.15% hits;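 active = growth inhibition above about 50% at one test dose, limit read from the data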;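 note: growth measured after 20 h incubation at 37 °C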
# * marks the source's active call; other numbers are inactive results; · = no result shown.
SMILES,Mac1 fbg enh,Cav3 T inh,CD11b adhes inh,E coli WT exp
Cc1ccc(N2C(=O)c3cccc4c(N5CCN(C)CC5)ccc(c34)C2=O)c2cccnc12,·,-4.3*,·,-1
C#CCNC(=O)C1=C[C@@H](C)[C@H](CCCO)[C@@H](OCC)O1,·,1.1,·,·
c1ccc2c(c1)OCC(c1csc3ncnc(N4CCCC4)c13)O2 (centres undefined),-1,-5.1*,19,10
O=C(Nc1ccc(N2CCCC2)cc1)c1cccc(F)c1,1,-5.7*,-29,-8
COC(=O)C1=C(C)NC2=C(C(=O)CCC2)C1c1cn(Cc2ccc(Cl)cc2Cl)nc1-c1ccccc1 (centres undefined),0,-7.3*,3,-9
Cc1ccc(NC(=O)/C(=C\c2ccc3c(c2)OCO3)NC(=O)c2ccco2)cc1,·,0.62,·,-4
C[C@]12C(=O)N(c3ccc(Cl)cc3)C(=O)N1[C@@H]1c3ccccc3OC[C@@H]1[C@H]2c1ccccc1,·,-1.4,·,·
Cc1nn(-c2ccccc2)c(Cl)c1C(=O)NCc1cccs1,-2,·,4,·
CCCCCCSc1nnc(-c2cnn(-c3ccccc3)c2-n2cccc2)n1C,0,-8.9*,31,-8
CCc1ccc(-c2nc(CN3CCC(C(=O)NCc4ccccc4OC)CC3)c(C)o2)cc1,1,-8.6*,9,11
COc1ccc(N2CCN(CCCNC(=O)C3(S(=O)(=O)c4ccc(Cl)cc4)CC3)CC2)cc1,2,·,40,0
Cc1ccc(-c2noc(CCC(=O)Nc3cccc(C#N)c3)n2)cc1,0,-4.2*,-7,-5
COc1ccc(C(=O)NC(C)(C)C)cc1S(=O)(=O)N1CCCC1,-4,1.3,-34,8
COc1ccc(-c2nnc(NC(=O)c3ccc(F)cc3)o2)cc1,2,·,-16,51*
Cc1ccc(S(=O)(=O)c2nc(-c3ccccc3)oc2NCc2cccnc2)cc1,-2,-5.3*,7,-8
CCOC(=O)c1c(C=O)c(C)n(Cc2ccc(C)cc2)c1C,-1,-6.1*,4,9
COc1ccc(O)c(/C=N/Nc2nc(Nc3ccccc3)nc(-n3nc(C)cc3C)n2)c1,-8,-4.4*,-5,-19
CC(=O)c1ccc(N2CCN(C(C)C(=O)NC3CCCc4ccccc43)CC2)cc1 (centres undefined),3,·,14,·
CCCCCCCCCCCCCCCC[n+]1cccc2ccccc21,-7,·,106*,·
Cc1ccc(NC(=O)N(Cc2ccco2)C(C)c2ccco2)cc1C (centres undefined),·,-4.6*,·,-2
Cc1ccc(C)c(-n2c(C)cc(/C=N/NC(=O)c3c(C)nc4cc(C)ccn34)c2C)c1,·,-3.1,·,·
CCOc1cc2nc(-c3ccc(OC)c(OC)c3)nc(N3CC(C)OC(C)C3)c2cc1OC (centres undefined),4,·,-6,0
O=C(C(Cc1ccccc1)n1cccc1)N1CCc2ccccc21 (centres undefined),0,-6.2*,12,0
COc1ccc(S(=O)(=O)NCc2ccccn2)cc1Cl,6,0.3,-15,4
O=C(NC1CCCC1)c1nc2c(nnn2Cc2ccccc2Cl)c(=O)[nH]1,0,-3.4*,2,-3
SMILES,Mac1 fbg enh,Cav3 T inh,CD11b adhes inh,E coli WT exp
C[C@@H](c1ncncc1F)[C@](O)(Cn1cncn1)c1ccc(F)cc1F,·,1.1,·,·
Cc1ccc(-c2nc(-c3ccccc3)no2)cc1,-4,0.63,34,-1
CC1CCCN(c2nc3c(c(=O)n(C)c(=O)n3C)n2CCSc2nc3ccccc3s2)C1 (centres undefined),-1,-6.9*,-3,-13
CN(Cc1ccccc1)C(=O)CCS(=O)(=O)c1ccc2c(c1)n(C)c(=O)c(=O)n2C,5,-4.9*,-1,-1
O=C(NNC1=C(C(=O)C(F)(F)F)CCC1)c1ccc(Cl)cc1,-15,-2.4,96*,17
N#Cc1nc(COc2ccccc2F)oc1N1CCCCCC1,·,-5.9*,·,3
O=C(c1c(F)cccc1F)N1CCN(c2cccc(C(F)(F)F)c2)CC1,0,-2.7,3,-6
O=C(O)CCCNS(=O)(=O)c1ccc(Br)s1,-6,0.13,-14,-7
Cc1ccc(-n2c(SCC(=O)N3Cc4ccccc4CC3C(=O)O)nnc2-c2cccnc2)c(C)c1 (centres undefined),-1,·,-11,·
N#CC1=C(N)NC(SCC(=O)Nc2ccccc2)=C(C#N)C12CCCCC2,·,-5*,·,·
Cc1ccc(CNc2oc(-c3ccco3)nc2S(=O)(=O)c2ccccc2)cc1,·,-4.7*,·,·
C=CCn1c(N(C)C)nc2c1c(=O)[nH]c(=O)n2C,·,0.76,·,·

# Compound activity from PubChem BioAssay.
